Test results published in PubChem BioAssay (NCATS).
Records with an inconclusive call do not appear. The source made the active and inactive calls. Calls come from the whole dose curve; as a rule, active = well fitted curve in the direction sought with a large enough effect; inconclusive = small, poorly fitted or top-dose-only effect, or another doubt; inactive = no such curve, though single readings can be large; an effect the other way counts as inactive or inconclusive.

Columns and labels:
[1] = Quantitative High-Throughput drug screen in 47 multiple myeloma cell lines against the NCATS MIPE library collection: KMM1_JCRB cell viability assay (AID 1918960); note: nearly all actives have a fitted effect of over 30% in size
Summary of the method: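 Myeloma cells, 500 per well, were exposed to MIPE 4.0 drugs by pin transfer for 48 h at 37 °C, 5% CO2. Viability was read as ATP luminescence with CellTiter-Glo, normalised to DMSO-only (100%) and medium-only (0%) wells.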

[2] = Quantitative High-Throughput drug screen in 47 multiple myeloma cell lines against the NCATS MIPE library collection: KHM11_PLB cell viability assay (AID 1918962); note: nearly all actives have a fitted effect of over 35% in size
Summary of the method: (§1)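 Primary qHTS used for cherry-picking: cells at 500/well, library compounds for 48 h (37C, 5% CO2), luminescent ATP assay.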

[3] = Quantitative High-Throughput drug screen in 47 multiple myeloma cell lines against the NCATS MIPE library collection: JIM3_ECACC cell viability assay (AID 1918963; note: nearly all actives have a fitted effect of over 35% in size)
Summary of the method: as §1

[4] = Quantitative High-Throughput drug screen in 47 multiple myeloma cell lines against the NCATS MIPE library collection: JJN3_DSMZ cell viability assay (AID 1918966; note: nearly all actives have a fitted effect of over 50% in size)
Summary of the method: (§2)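 Inhibition of cell viability is measured here. Each line was plated at 500 cells per well, treated with MIPE 4.0 drugs, kept 48 hours at 37C, then assayed for ATP content by CellTiter-Glo luminescence.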

[5] = Quantitative High-Throughput drug screen in 47 multiple myeloma cell lines against the NCATS MIPE library collection: Karpas25_ECACC cell viability assay (AID 1918968; note: nearly all actives have a fitted effect of over 35% in size)
Summary of the method: as §2

[6] = Quantitative High-Throughput drug screen in 47 multiple myeloma cell lines against the NCATS MIPE library collection: KMS27_JCRB cell viability assay (AID 1918970); note: nearly all actives have a fitted effect of over 30% in size
Summary of the method: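 KMS27_JCRB myeloma cells, 500 per well, exposed 48 h at 37 C, 5% CO2 to MIPE 4.0 compounds. Viability from ATP by CellTiter-Glo luminescence, normalized to DMSO (100%) and medium-only (0%) wells.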

[7] = Quantitative High-Throughput drug screen in 47 multiple myeloma cell lines against the NCATS MIPE library collection: KMS12BM_JCRB cell viability assay (AID 1918971); note: nearly all actives have a fitted effect of over 35% in size
Summary of the method: (§3)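 Steps: seed 500 cells per well; pin-transfer MIPE 4.0 library; incubate 48 h at 37C, 5% CO2, humidified; add CellTiter-Glo, 5 min room temperature; read luminescence.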

[8] = Quantitative High-Throughput drug screen in 47 multiple myeloma cell lines against the NCATS MIPE library collection: KMS12PE_JCRB cell viability assay (AID 1918972); note: nearly all actives have a fitted effect of over 30% in size
Summary of the method: (§4)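 We plated 500 myeloma cells per well, pinned in MIPE 4.0 compounds, and incubated for 48 hours at 37C. ATP was then quantified with CellTiter-Glo, with DMSO and media-only wells defining 100% and 0%.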

[9] = Quantitative High-Throughput drug screen in 47 multiple myeloma cell lines against the NCATS MIPE library collection: KMS20_JCRB cell viability assay (AID 1918973); note: nearly all actives have a fitted effect of over 45% in size
Summary of the method: as §2

[10] = Quantitative High-Throughput drug screen in 47 multiple myeloma cell lines against the NCATS MIPE library collection: KMS26_JCRB cell viability assay (AID 1918975); note: nearly all actives have a fitted effect of over 45% in size
Summary of the method: as §3

[11] = Quantitative High-Throughput drug screen in 47 multiple myeloma cell lines against the NCATS MIPE library collection: MMM1_PLB cell viability assay (AID 1918976); note: nearly all actives have a fitted effect of over 35% in size
Summary of the method: (§5)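 Plated at 500 cells per well, myeloma lines received MIPE 4.0 compounds by pin tool. Following 48 h culture at 37 °C, CellTiter-Glo luminescence gave viability relative to DMSO and media-only controls.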

[12] = Quantitative High-Throughput drug screen in 47 multiple myeloma cell lines against the NCATS MIPE library collection: MOLP8_DSMZ cell viability assay (AID 1918977); note: nearly all actives have a fitted effect of over 45% in size
Summary of the method: as §5

[13] = Quantitative High-Throughput drug screen in 47 multiple myeloma cell lines against the NCATS MIPE library collection: NCIH929_DSMZ cell viability assay (AID 1918978); note: nearly all actives have a fitted effect of over 35% in size
Summary of the method: as §5

[14] = Quantitative High-Throughput drug screen in 47 multiple myeloma cell lines against the NCATS MIPE library collection: OCIMY1_PLB cell viability assay (AID 1918979); note: nearly all actives have a fitted effect of over 35% in size
Summary of the method: as §5

[15] = Quantitative High-Throughput drug screen in 47 multiple myeloma cell lines against the NCATS MIPE library collection: MM1S_ATCC cell viability assay (AID 1918980); note: nearly all actives have a fitted effect of over 45% in size
Summary of the method: as §5

[16] = Quantitative High-Throughput drug screen in 47 multiple myeloma cell lines against the NCATS MIPE library collection: Karpas417_ECACC cell viability assay (AID 1918961); settings: Karpas417 myeloma viability, CellTiter-Glo ATP luminescence, 48 h; viability (% of DMSO): at 45.8 µM (top of the series)
Summary of the method: as §4

[17] = Quantitative High-Throughput drug screen in 47 multiple myeloma cell lines against the NCATS MIPE library collection: INA6_PLB cell viability assay (AID 1918965; note: nearly all actives have a fitted effect of over 55% in size)
Summary of the method: as §4

[18] = Quantitative High-Throughput drug screen in 47 multiple myeloma cell lines against the NCATS MIPE library collection: H1112_PLB cell viability assay (AID 1918967; note: nearly all actives have a fitted effect of over 30% in size)
Summary of the method: as §2

[19] = Quantitative High-Throughput drug screen in 47 multiple myeloma cell lines against the NCATS MIPE library collection: JIM1_ECACC cell viability assay (AID 1918964)
Summary of the method: as §2

[20] = Quantitative High-Throughput drug screen in 47 multiple myeloma cell lines against the NCATS MIPE library collection: KMS21BM_JCRB cell viability assay (AID 1918974); settings: ATP luminescence, 48 h; viability: at 45.8 µM (top of the series)
Summary of the method: as §2
Potency is the fitted concentration of half-maximal effect.

CC[C@@H]1[C@@H](C)O[C@@](O)([C@@H](C)[C@H](O)[C@H](C)[C@H]2OC(=O)C=CC=C[C@@H](C)[C@@H]([C@@H](C)[C@@H](O)[C@H](C)[C@@]3(O)C[C@H](O[C@H]4C[C@H](O)[C@H](O)[C@H](C)O4)[C@H](CC)[C@@H](C)O3)OC(=O)C=CC=C[C@@H]2C)C[C@H]1O[C@H]1C[C@H](O)[C@H](O)[C@H](C)O1
active: Potency [1] 469 nM | Potency [2] 1050 nM | Potency [3] 935 nM | Potency [4] 833 nM | Potency [5] 743 nM | Potency [6] 264 nM | Potency [7] 935 nM | Potency [8] 372 nM | Potency [9] 833 nM | Potency [10] 526 nM | Potency [11] 743 nM | Potency [12] 418 nM | Potency [13] 935 nM | Potency [14] 833 nM | Potency [15] 469 nM

CC(C)N(CCNC(=O)CN1CCCC1=O)C(C)C
active: Potency [7] 11800 nM
inactive: Potency [1] | Potency [16] | Potency [3] | Potency [17] | Potency [4] | Potency [18] | Potency [5] | Potency [8] | Potency [9] | Potency [12] | Potency [13] | Potency [14]

NC1CC1c1ccccc1 (stereo unspecified)
inactive: Potency [1] | Potency [2] | Potency [3] | Potency [18] | Potency [5] | Potency [6] | Potency [7] | Potency [8] | Potency [9] | Potency [10] | Potency [12] | Potency [13] | Potency [14] | Potency [15]

CCNC(=O)C[C@@H]1N=C(c2ccc(Cl)cc2)c2cc(OC)ccc2-n2c(C)nnc21
active: Potency [1] 235 nM | Potency [16] 13.2 nM | Potency [3] 6620 nM | Potency [17] 132 nM | Potency [4] 148 nM | Potency [18] 743 nM | Potency [5] 2090 nM | Potency [6] 469 nM | Potency [7] 235 nM | Potency [8] 166 nM | Potency [10] 93.5 nM | Potency [11] 209 nM | Potency [12] 209 nM | Potency [14] 1050 nM | Potency [15] 1050 nM

Cc1ccccc1-n1c(Cn2ncc3c(N)ncnc32)nc2cccc(C)c2c1=O
active: Potency [1] 372 nM | Potency [2] 332 nM | Potency [3] 418 nM | Potency [19] 66.2 nM | Potency [5] 264 nM | Potency [6] 23.5 nM | Potency [7] 7430 nM | Potency [8] 148 nM | Potency [9] 132 nM | Potency [13] 332 nM | Potency [15] 118 nM
inactive: Potency [4] | Potency [11]

CCCCCC[C@H]1C(=O)O[C@H](C)[C@H](NC(=O)c2cccc(NC=O)c2O)C(=O)O[C@@H](C)[C@@H]1OC(=O)CC(C)C
active: Potency [1] 418 nM | Potency [16] 332 nM | Potency [3] 46.9 nM | Potency [17] 83.3 nM | Potency [4] 296 nM | Potency [5] 166 nM | Potency [6] 235 nM | Potency [7] 6620 nM | Potency [8] 469 nM | Potency [10] 132 nM | Potency [11] 148 nM | Potency [12] 235 nM | Potency [13] 332 nM | Potency [15] 4690 nM

C#CC1(O)CCC2C3CCC4=CC(=O)CCC4(C)C3CCC21C (stereo unspecified)
inactive: Potency [1] | Potency [2] | Potency [5] | Potency [6] | Potency [8] | Potency [9] | Potency [13] | Potency [14] | Potency [15]
active: Potency [7] 4180 nM | Potency [11] 9350 nM

CC(C)N[C@@H]1CCn2c(=O)[nH]c3cccc(c32)[C@@H]1O
active: Potency [1] 743 nM | Potency [16] 1050 nM | Potency [3] 9350 nM | Potency [4] 9350 nM | Potency [5] 187 nM | Potency [6] 833 nM | Potency [8] 6620 nM | Potency [9] 10500 nM | Potency [20] 833 nM | Potency [10] 26400 nM | Potency [11] 18700 nM | Potency [13] 9350 nM | Potency [15] 372 nM

NC1=NC(=O)N2CC12 (stereo unspecified)
inactive: Potency [14] | Potency [15]
active: Potency [1] 11800 nM | Potency [16] 1660 nM | Potency [17] 18700 nM | Potency [6] 7430 nM | Potency [8] 10500 nM | Potency [13] 9350 nM

Cc1c(C(=O)Nc2cccc(C(F)(F)F)c2)cc(-c2ccccc2)n1CCCN1CCOCC1
active: Potency [1] 14800 nM | Potency [16] 7430 nM | Potency [3] 20900 nM | Potency [4] 16600 nM | Potency [18] 3720 nM | Potency [5] 11800 nM | Potency [6] 18700 nM | Potency [7] 13200 nM | Potency [8] 10500 nM | Potency [9] 16600 nM | Potency [20] 18700 nM | Potency [10] 11800 nM | Potency [11] 20900 nM | Potency [12] 20900 nM | Potency [15] 20900 nM

CSCC[C@@H](NC(=O)[C@@H](Cc1ccccc1)NC(=O)CNC(=O)CNC(=O)[C@@H](N)Cc1ccc(O)cc1)C(=O)O
active: viability (% of DMSO) [16] 132%
inactive: Potency [1] | Potency [3] | Potency [5] | Potency [6] | Potency [8] | Potency [9] | Potency [10] | Potency [13] | Potency [14] | Potency [15]

CN1CCN(c2ccc([N+](=O)[O-])c3no[n+]([O-])c23)CC1
active: Potency [1] 20900 nM | Potency [16] 5260 nM | Potency [3] 23500 nM | Potency [17] 13200 nM | Potency [4] 18700 nM | Potency [18] 23500 nM | Potency [5] 18700 nM | Potency [6] 20900 nM | Potency [7] 18700 nM | Potency [8] 16600 nM | Potency [9] 8330 nM | Potency [20] 8330 nM | Potency [11] 20900 nM | Potency [13] 11800 nM | Potency [14] 26400 nM | Potency [15] 23500 nM

COc1cccc2c1[C@]13CCN(CC4CC4)[C@H](C2)[C@]1(OC)CCC(=O)C3
active: viability (% of DMSO) [16] 89.4%
inactive: Potency [1] | Potency [3] | Potency [17] | Potency [5] | Potency [6] | Potency [7] | Potency [8] | Potency [10] | Potency [12] | Potency [13] | Potency [14] | Potency [15]
